Bioassay records: PubChem BioAssay, several laboratories
IEC-6 cytotox – kills IEC-6 intestinal cells in KLF5 counter-screen. IEC-6 cytotoxicity, luminescence viability. inhibition, % at 5 µM. 290,000 tested, 0.78% active. AID 1825; in the data active means inhibition above about 22%;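 further: 0% = plate median of test compound wells and 100% = cytotoxic reference compound wells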
Ba/F3 V617F tox – reduce viability of Ba/F3 cells dependent on JAK2V617F. Ba/F3 EpoR-JAK2V617F viability, ATP luminescence. inhibition, % at 5.6 µM. 220,000 tested, 1.1% active. AID 1446;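 active means inhibition above the campaign mean plus 3 SD over all tested compounds, cut at about 24% in these data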;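 further: cytokine-independent growth of Ba/F3 cells driven by EpoR plus mutant JAK2; 0% = DMSO-treated cells and 100% = JAK inhibitor I control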
BaF3 parental – counter-screen for JAK2V617F inhibitors: parental Ba/F3 viability inhibitors; CellTiter-Glo ATP luminescence; inhibition, % at 5.6 µM; 220,000 tested, 1.1% active;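 active means inhibition above a per-campaign cutoff, the mean inhibition of all tested compounds plus 3 SD, cut at about 27% in these data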;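 further: 0% = DMSO wells and 100% = JAK Inhibitor I control wells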
KLF5 inh – suppresses KLF5 promoter-driven expression. DLD-1 KLF5 promoter-luciferase reporter, luminescence. inhibition, % at 5 µM. 290,000 tested, 0.23% active;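 active means inhibition above a per-plate limit of that plate's mean compound inhibition plus 3 SD, cut at about 60% in these data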;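 further: 0% = DMSO wells and 100% = LY294002 at 200 µM; higher means less KLF5 promoter-driven luciferase light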
APP 5UTR inh – APP translation inhibition. SH-SY5Y APP 5'UTR-luciferase reporter, luminescence. inhibition, % at 2 µM. 190,000 tested, 0.82% active. AID 1285;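 active means inhibition above a set limit, derived from the sample mean plus 3 SD, cut at about 45% in these data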
Numbers without * were called inactive; x = no result given. Sampled rows, rich in hits. Any-hit rate of the full collection: about 1.9%.

SMILES	IEC-6 cytotox	Ba/F3 V617F tox	BaF3 parental	KLF5 inh	APP 5UTR inh
CC(=O)CSc1ncnc2nc[nH]c12	13	25*	33*	-18	4
CC1=C(C(=O)OCC2CCCO2)C(c2ccsc2)C2=C(CCCC2=O)N1 (centres undefined)	-3	3	6	0	-3
CCc1ccc2nc(SCC(=O)N3CC(=O)Nc4ccccc43)c(C#N)cc2c1	-5	4	6	-38	94*
COc1cccc(S(=O)(=O)NCc2ccc(C(=O)Nc3ccc(Cl)cc3)cc2)c1	-3	0	6	-10	-14
C=CCNC(=S)Nc1ccc(Br)cc1F	4	-2	7	-31	-11
COc1ccc(NC(=S)Nc2ccc(Oc3ccccc3)cc2)cc1	-5	-2	8	-44	-21
CC(=O)CCc1ccc(OCCCOc2cccc3cccnc23)cc1	10	x	x	-31	x
CCC(=NCCc1c(C)[nH]c2ccc(C)cc12)C1=C(O)CC(c2ccccc2)CC1=O (centres undefined)	-2	-2	6	-31	95*
Cc1ccc2sc(C)[n+](CCC(C)S(=O)(=O)[O-])c2c1 (centres undefined)	-6	-2	4	11	-1
CCOc1ccc(NC(=O)C2CSC(c3ccncc3)=N2)cc1 (centres undefined)	8	2	7	18	46*
COc1cccc(C(=O)N/N=C(/CCC(=O)O)c2ccccc2)c1	12	0	6	-7	-3
CC(C)N(CC(N)=O)C(=O)Cc1coc2cc3c(cc12)CCC3	4	-4	1	-10	-18
CC1CC(=O)c2c(cc3c(-c4c(O)cc(O)c5c(O)c6c(cc45)OC(C)CC6=O)c(O)cc(O)c3c2O)O1 (centres undefined)	-8	3	-9	-28	50*
C=CCOc1c(Cl)cc(CNc2ccc(N(C)C)cc2)cc1OC	-8	-5	3	-5	-67
Cc1nn(C(=O)C(C)N2C(=O)c3ccccc3C2=O)c(C)c1Br (centres undefined)	-4	-1	94*	-14	-3
CCC(CC)N1CCN(Cc2nc3ccc([N+](=O)[O-])cc3c(=O)n2-c2ccccc2F)CC1	7	x	x	-17	x
CN1/C(=C\C(=O)C[n+]2cccc(Br)c2)C(C)(C)c2ccccc21	0	66*	67*	-11	0
Cn1nc(C(F)(F)F)c(-c2ccc(Br)cc2)c1NC(=O)C1CCC1C(=O)O (centres undefined)	1	2	-5	-18	x
N=c1c2c(n(Cc3cccc(Cl)c3)c3c1CCC3)CCCC2	6	72*	61*	28	0
COCCOC(=O)c1[nH]c2c(c1C)C(=O)CC(c1ccco1)C2 (centres undefined)	17	76*	77*	16	96*
CCOc1ccc(-c2ccc(SCC(=O)Nc3nnc(CC)s3)nn2)cc1	-1	0	4	-111	-115
Cc1ccc(S(=O)(=O)Nc2ccc(Nc3ccccc3)cc2)cc1	12	x	x	6	x
CCOc1cc(N2CCOCC2)c(OCC)cc1NC(=O)c1cc(-c2ccco2)nc2ccccc12	2	1	8	-12	49*
Cc1n(C)c2cc(Cl)ccc2[n+]1Cc1ccccc1	3	56*	94*	-15	5
Cc1ccc(CCNC(=O)CCn2ccc3cc(S(=O)(=O)N4CCCC4)ccc32)cc1	-5	x	x	-17	x
SMILES	IEC-6 cytotox	Ba/F3 V617F tox	BaF3 parental	KLF5 inh	APP 5UTR inh
CCOc1ccc(-c2nc(CSCC(=O)NCc3ccco3)c(C)o2)cc1	1	-3	2	18	48*
O=C(Cc1ccc([N+](=O)[O-])cc1)Nc1ccc2c(c1)C(=O)NC2=O	0	-1	-1	-6	-13
CCOC(=O)N1CCC(NC(=O)CS(=O)(=O)Cc2nc(-c3ccc(OC)cc3)oc2C)CC1	-2	x	x	4	x
O=C(CN1CCOCC1)N/N=C/C=C/c1ccccc1	4	4	14	-47	0
CC1(C)CC(Nc2ccc(Nc3ccccc3)cc2)CC(C)(C)N1	0	77*	29*	-3	x
COc1ccc(C)cc1N=Nc1ccc(O)c2ncccc12	0	0	1	6	68*
CCc1ccc(OCC(=O)NNC(=S)NC(=O)C2CCCCC2)c(Br)c1	2	x	x	-2	x
CC(=O)C1=NN(c2ccccc2)C(c2cccs2)N1c1ccc(N(C)C)cc1 (centres undefined)	8	81*	70*	-87	-10
CCCCC(=O)Nc1ccc(C(=O)N2CCN(c3ccccc3OC)CC2)cc1	-1	7	11	-45	69*
CC1(C)CC(=O)C=C(NC2CCCCCC2)C1	0	1	0	-26	0
Cc1cc(C)c2ccc(N)nc2c1O	3	-2	3	-20	66*
Cc1nc(N2CCN(Cc3ccccc3)CC2)nc2c1CCC2	0	4	13	6	8
CCOC(=O)c1ccccc1Nc1cn(C(C)=O)c2ccccc12	1	1	6	3	-6
Cc1cc(N(C(=O)c2ccco2)C(C(=O)NC2CCCCC2)c2ccccc2)ccc1-n1cnnn1 (centres undefined)	-6	-3	51*	1	-9
COC(=O)/C=C1\N/C(=N\c2nc(C)cc(C)n2)N(c2ccc(C)cc2)C1=O	-1	-1	6	-8	8
COc1cccc(-c2cc(=O)c3cc(NC(=O)c4ccccc4)ccc3[nH]2)c1	5	-2	5	-14	87*
Cc1ccc(S(=O)(=O)Nc2cccc3ncccc23)s1	94*	3	4	24	56*
O/N=C/c1cccc[n+]1CCCCCC[n+]1ccccc1/C=N/O	-3	x	x	-16	x
O=C(C[n+]1cc(-c2ccc(F)cc2)n2c1CCC2)c1cccs1	-5	11	29*	-54	x
Cc1cccc2cc3c(N)c(C(=O)N4CCOCC4)sc3nc12	2	59*	59*	-11	85*
CCCCCCCCCCCCCCCC[n+]1cccc2ccccc21	28*	101*	82*	-5	23
CC(=O)NS(=O)(=O)c1ccc(N2C(=O)CC(Sc3nccc(C)n3)C2=O)cc1 (centres undefined)	0	x	x	-53	x
CC1CCC(C(C)C)C(OCC(O)C[N+]2(C)CCCCC2)C1 (centres undefined)	2	28*	50*	-33	4
COc1ccc(-c2c[n+]3c(n2-c2c(C)n(C)n(-c4ccccc4)c2=O)CCCCC3)cc1	5	-1	3	-18	17
Cc1ccc(/C=N/NC(=O)c2csc3c2CCCC3)cc1	1	0	0	-75	90*
COc1cc(/C=C/CN2CCC(CO)(CC3CCCCO3)CC2)ccc1O (centres undefined)	-6	-7	0	-11	-37
CC1=[N+](C)c2ccc3ccccc3c2C1(C)C	-4	53*	54*	-20	12
COc1ccc(C(=O)c2cc([N+](=O)[O-])ccc2N2CCN(C)CC2)cc1	74*	74*	85*	55	65*
COc1ccc(-n2nnnc2SCC(=O)c2cccc(OC)c2)cc1	2	5	6	3	6
CCc1ccc2nc(Nc3nc(COC)cc(=O)[nH]3)nc(C)c2c1	3	-2	3	-30	9
